# CYP2C19 activ: increases human CYP2C19 enzyme activity. P33261. recombinant CYP2C19, luciferin-H EGE luminescence; active compounds read high; 0 = fully inhibited enzyme, 1 = untreated enzyme. activation factor at 5 µM. 96,000 tested, under 10 active;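 active = activation factor of at least 2 at 5 µM in the primary screen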
# E-sel TNF inh: TNF alpha driven E-selectin expression inhibition | inhibition, % at 2 µM | HUVEC TNFa-induced E-selectin immunofluorescence, high content | AID 1246 | 0.71% of 120,000 active;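 active = inhibition above the batch mean plus 3 SD, and confirmed as a hit on visual image review, cut at about 43% in these data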
# CYP2C19 inh: blocks human cytochrome P450 2C19; inhibition, % at 5 µM; 21% of 96,000 active; AID 778; CYP2C19 Supersomes, luciferin-H EGE luminescence, 30 min;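 active = CYP2C19 inhibition above a set limit at 5 µM in the primary screen, cut at about 50% in these data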
# cytoskel mod: alters cytoskeleton assembly in HUVEC cells; HUVEC TNFa F-actin phalloidin imaging, high content; inhibition, % at 2 µM; 0.18% of 91,000 active;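 active = inhibition above the batch mean plus 3 SD and confirmed as a hit by visual image inspection, cut at about 30% in these data, passing the limit was not always enough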
# CYP2C9 activ: increases human cytochrome P450 2C9 activity; activation factor at 5 µM; AID 1024; recombinant CYP2C9, luciferin-H conversion, luminescence; active compounds read high; factor 1 = untreated enzyme, 0 = blocked; P11712; 1.4% of 96,000 active;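 active = activation factor of 2 or more for CYP2C9 at a 5 µM dose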
# Target sequence (P11712 whole entry, looked up): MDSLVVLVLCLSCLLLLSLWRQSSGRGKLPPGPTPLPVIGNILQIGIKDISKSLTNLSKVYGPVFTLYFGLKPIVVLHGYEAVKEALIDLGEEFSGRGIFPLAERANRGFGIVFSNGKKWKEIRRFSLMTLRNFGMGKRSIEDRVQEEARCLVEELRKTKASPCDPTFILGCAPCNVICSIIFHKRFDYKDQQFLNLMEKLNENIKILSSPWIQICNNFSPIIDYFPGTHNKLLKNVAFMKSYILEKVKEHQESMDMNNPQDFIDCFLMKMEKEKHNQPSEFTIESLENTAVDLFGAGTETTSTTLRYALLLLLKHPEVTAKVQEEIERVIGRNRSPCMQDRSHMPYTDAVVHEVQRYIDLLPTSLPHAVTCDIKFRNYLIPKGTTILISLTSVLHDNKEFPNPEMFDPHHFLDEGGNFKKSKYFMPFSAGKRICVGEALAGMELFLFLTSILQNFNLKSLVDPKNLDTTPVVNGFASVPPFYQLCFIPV
# CYP2C9 inh: inhibitors of human CYP2C9 | 20% of 96,000 active | inhibition, % at 5 µM | CYP2C9 Supersomes, luciferin-H conversion, luminescence;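 active = blocking of liver enzyme CYP2C9 beyond about 50% at 5 µM, limit read from the data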
# A number is an active result; – = inactive; · = no result shown. Hits are enriched below; roughly 22% of the tested compounds scored in any of these assays.
SMILES,CYP2C19 activ,E-sel TNF inh,CYP2C19 inh,cytoskel mod,CYP2C9 activ,CYP2C9 inh
COC(=O)C1=C(N)Oc2cc(C)n(CC3CCCO3)c(=O)c2C1c1ccc(Cl)c(Cl)c1 (stereo not given),–,–,72,–,–,81
Cc1nnsc1C(=O)Nc1cccc(Cl)c1Cl,·,–,·,–,·,·
COC(=O)c1sc(=S)sc1C(=O)OC,–,–,52,–,–,–
CCc1cc2c(CN3CCN(CC)CC3)cc(=O)oc2cc1O,–,–,–,–,–,–
Cc1nnc(NCCc2ccccc2)[nH]c1=O,–,·,–,–,–,–
COC(C(=O)Nc1ccc(F)cc1)c1ccccc1 (stereo not given),·,–,·,–,·,·
CCCCCN=Cc1c(C)[nH]n(-c2nc3ccccc3s2)c1=O,–,·,53,–,–,73
C=CCn1c(C)cc(C(=O)COc2nncc3ccccc23)c1C,–,·,61.1,–,2,–
O=C1NC(=O)/C(=C\c2ccccc2Oc2ccc(F)c(F)c2)S1,–,–,–,–,–,84.6
c1cc2c(cc1Nc1nc(-c3ccc4c(c3)OCO4)cs1)OCCO2,–,–,73,–,–,87
COc1ccc(CCNC(=O)c2cc(-c3ccccc3OC)on2)cc1OC,–,–,–,–,–,–
Cc1cc(-c2ccccc2)nc(Oc2ccc(C(C)(C)C)cc2)c1S(C)(=O)=O,–,–,–,–,–,–
COc1ccccc1-c1cc(C(=O)NCCc2ccccc2)no1,–,–,–,·,3.7,–
CNC(=O)CN(C)S(=O)(=O)c1ccc(F)cc1,–,–,–,–,–,–
CCOC(=O)c1c(C)[nH]c(C(=O)CSc2nnnn2-c2ccc(C)cc2)c1C,–,–,54,–,–,–
COc1ccc(S(=O)(=O)Nc2ccc(N3CCOCC3)cc2)cc1Br,–,–,100.3,–,–,95.6
Cc1nc(-c2ccccc2)sc1C(=O)CSc1ccc(F)cc1,–,–,64,–,–,86
CCCC(CCC)C(=O)NC1CCN(Cc2ccccc2)CC1,·,–,·,·,·,·
COc1ccc(OC)c(NC(=O)Nc2cccc(Cn3cccn3)c2)c1,–,–,74,–,–,83
O=C1c2ccccc2C(=O)C12Cc1ccccc1N1CCN(c3ccccc3)CC12 (stereo not given),–,–,55.8,–,–,76.0
CC(O)C(=O)N/N=C/c1cccc2ccccc12 (stereo not given),·,–,·,·,·,·
N#CCC(CNc1ncc(C(F)(F)F)cc1Cl)OC(=O)c1cccc(C(F)(F)F)c1 (stereo not given),–,–,63,–,–,–
Cc1cc(C(=O)CSc2nnc(N)s2)c(C)n1Cc1cccs1,·,–,·,·,·,·
C=CCNC(=O)c1onc(CSc2ccc(F)cc2)c1C(=O)NCCOC,–,–,98,–,–,–
Cc1sc2nc(C(C)C)nc(SCC(=O)N3CCN(C(=O)c4ccco4)CC3)c2c1C,–,–,80,–,–,92
SMILES,CYP2C19 activ,E-sel TNF inh,CYP2C19 inh,cytoskel mod,CYP2C9 activ,CYP2C9 inh
O=C(O)c1ccc(-c2ccccc2Cl)o1,·,–,·,·,·,·
Cc1ccc(Nc2cc(C)nc(-c3ccccc3O)n2)cc1,–,–,–,·,–,55
Cc1ccccc1C(=O)c1cccn1CC(=O)NCc1ccco1,–,62,–,–,–,–
CCn1c(=S)[nH]c2cc(S(=O)(=O)N3CCCCC3)ccc21,–,–,–,–,–,51
CC(C)(C)C1CCc2onc(C(=O)Nc3ccc(F)cc3F)c2C1 (stereo not given),–,–,63.0,·,–,–
COc1ccc(C2CC(C(F)(F)F)n3nc(CO)c(Cl)c3N2)cc1OC (stereo not given),–,·,77,–,–,98
CCOC(=O)Nc1ccc2c(c1)N(C(=O)OC)c1ccccc1CC2,–,·,70,–,–,85
CCCc1cc(=O)[nH]c(SCC(=O)NCCCC(=O)OCC)n1,–,–,–,–,–,–
COCCOC(=O)c1c(C)oc2ccc(OCc3cc(C(=O)OC)oc3C)cc12,–,–,–,–,–,56
O=C(Nc1cccc(C(F)(F)F)c1)NC1CCN(S(=O)(=O)c2ccc(F)cc2)CC1,–,–,–,–,–,–
CCSc1nc2ccccc2n1C(=O)/C=C/c1ccc(OC)c(OC)c1,·,100,·,·,·,·
CCCC1CCC(c2ccc(C(=O)NN)cc2)CC1 (stereo not given),·,–,·,·,·,·
Cc1ccccc1NC(=S)NC(NC(=O)N(C)C)C(Cl)(Cl)Cl (stereo not given),–,–,–,–,–,–
COc1ccc(NC(C)=O)cc1NC(=O)CSc1nnc(-c2ccc(F)cc2)n1N,–,–,–,–,–,–
CCOC(=O)c1ccccc1NC(=O)CSc1nnnn1C1CCCCC1,–,–,–,–,–,72.3
Cc1cc(C)c(OCC(=O)Nc2ccccc2N2CCOCC2)c(C)c1,–,·,–,–,–,–
COC(=O)c1ccc(CNC(=O)COC(=O)CCC2CCCC2)cc1,·,–,·,·,·,·
O=C(CC(c1ccccc1)c1ccccc1)Nc1ccc2c(c1)OCCO2,–,–,–,–,–,52
COC(=O)C1=C(C)N=C2SCCC(=O)N2C1/C=C/c1ccccc1 (stereo not given),–,–,–,–,–,–
CSc1nsc(SCC(=O)Nc2nncs2)n1,·,–,·,·,·,·
CC(C)NC(=O)CN1CCN(c2ncccn2)CC1,–,–,–,–,–,–
CC(C)(C)c1ccc(OCC(=O)OCCNC(=O)c2cccnc2)cc1,–,–,–,–,–,–
Cc1cc2n(n1)C(c1cn(-c3ccccc3)nc1C)Nc1ccccc1-2 (stereo not given),–,–,–,–,–,–
O=C1OC(c2ccccc2)/C(=C(/O)c2ccc(Cl)cc2)C1=O (stereo not given),–,–,–,–,–,–
Cc1nc(N)sc1-c1csc(NCc2ccccc2)n1,–,–,–,–,–,–
SMILES,CYP2C19 activ,E-sel TNF inh,CYP2C19 inh,cytoskel mod,CYP2C9 activ,CYP2C9 inh
CCOC(=O)/C(C#N)=C/c1cc(C)n(-c2ccc(Br)cc2)c1C,–,–,–,–,–,–
Cc1ccc(S(=O)(=O)N/N=C\c2cn(-c3ccccc3)nc2-c2ccccc2)cc1,–,–,–,–,–,67
Nc1nc(NC(=O)c2cccnc2)nn1-c1ccccc1,–,–,–,–,–,–
CN(CCOc1ccc(-c2ccn(S(=O)(=O)c3ccc(Cl)cc3)n2)cc1)c1ccccn1,–,–,–,–,–,–
COc1cc(NC(=O)CN2CCCCC2C)c(C)cc1[N+](=O)[O-] (stereo not given),·,–,·,·,·,·
Brc1ccc2ncnc(NCc3ccccc3)c2c1,–,–,74,–,–,–
Cc1cc(C#N)c(C)n1-c1cc(S(=O)(=O)N2CCOCC2)ccc1N1CCCC1,–,–,–,–,–,73.3
Cc1cccc(N2CCN(C(=O)Cc3cn(C)c4ccccc34)CC2)c1C,–,–,–,–,–,–
C=CCn1c(-c2ccccc2)nc(=S)c2c1CC(C)(C)OC2,–,–,–,–,–,–
CSc1nc(Sc2ccccc2)c2ccccc2n1,–,–,–,–,–,85
O=C(CCSCCc1ccccn1)Nc1c(F)c(F)c(F)c(F)c1F,·,–,·,·,·,·
